TGFb SMAD3 inh – TGF-b pathway inhibition; AID 588855; 1.2% of 410,000 active; HepG2 CAGA-GFP TGF-b/SMAD3 reporter, GFP fluorescence, 18 h; TGF-beta stimulated, 500 pg/mL final; Potency, µM (highest dose often 46.1 µM), for inactives: at the top dose activity, negative = inhibition, hits mostly inhibitors; further: on the % scale 0 is the no-effect control and ±100 the full control effect; nearly all actives have a fitted effect of over 65% in size
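First, reporter cells (HEPG2 CAGA-GFP) rested 2 h at 37 degrees C. Next, compounds were pinned in and TGF-beta added to 500 pg/mL final. After 18 h, GFP was imaged per cell and summed per well.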
HT1080-NT tox – kills 2HG-producing HT-1080-NT fibrosarcoma cells. HT-1080-NT fibrosarcoma viability, CellTiter-Glo ATP luminescence, 48 h. 1.6% of 360,000 active. Potency, µM (doses to about 46.1 µM), inactives show at the highest dose activity, negative = less viability, actives largely listed as cytotoxic;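 further: NT is the 2HG producing partner of a matched IDH1 knockdown line; 0% = DMSO-treated cells and -100% = media-only wells without cells; nearly all actives have a fitted effect of over 55% in size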
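Luminescent CellTiter-Glo readout after 48 hours of compound exposure at 37 degrees C defined viability of HT-1080-NT cells. Activity was normalized to DMSO wells and cell-free media wells; concentration-response curves were fitted and assigned curve classes.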
HT1080 IDH1KD tx – kills HT-1080 cells with IDH1 knockdown; HT-1080 IDH1 knockdown viability, ATP luminescence, 48 h; Potency, µM (series often up to 46.1 µM), for the others: at the top dose activity, negative = toxicity, hits mostly cytotoxic; 2% of 360,000 active; AID 686971;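 further: 0% = DMSO wells and -100% = cell-free medium wells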
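Cytotoxicity counter-line: IDH1KD HT-1080, 48 h, CellTiter-Glo. Curves classed by r2, magnitude and activity.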
DT40 TDP1 CPT – DT40-hTDP1 cell growth loss with CPT | Potency, µM (series often up to 46.2 µM), for the others: at the highest dose activity change, negative = growth inhibition, usual class: inhibitors | AID 686979 | 12% of 420,000 active | chicken DT40 Tdp1-/-;hTDP1 cells + 20 nM CPT, ATP luminescence, 48 h; further: on the % scale 0 is the no-effect control and ±100 the full control effect; nearly all actives have a fitted effect of over 55% in size
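Chicken DT40 Tdp1-/- cells stably complemented with human TDP1 were seeded at 400 cells/well in medium containing 20 nM camptothecin, exposed to pin-transferred compounds, and grown at 37 °C for at least 48 hr. Viability was read as ATP luminescence.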
HepG2 tox – HepG2 cytotoxicity, counter-screen for TGF-b inhibitors; HepG2 CAGA-GFP viability, ATP luminescence, 18 h; Potency, µM (top dose mostly 46.1 µM), without a hit: top-dose activity change, negative = cytotoxicity, hits mostly cytotoxic; 0.76% of 410,000 active; AID 588856
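HepG2 CAGA-GFP cells (1000/well, DMEM with 1% FBS) received compound, then TGF-beta at 500 pg/mL final, and were incubated 18 hours at 37 degrees C. Viability was read by CellTiter-Glo luminescence. Media-only wells were set as complete cell-killing and DMSO as no toxicity.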
TDP1 cell noCPT – qHTS for Inhibitors of human tyrosyl-DNA phosphodiesterase 1 (TDP1): qHTS in cells in absence of CPT; DT40 Tdp1-/- hTDP1 cells, no CPT, ATP luminescence, 48 h; Potency, µM (series often up to 46.2 µM), without a hit: at the top dose activity change, negative = growth inhibition, most hits filed as inhibitors; 15% of 420,000 active; further: on the % scale 0 is the no-effect control and ±100 the full control effect; nearly all actives have a fitted effect of over 55% in size
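Luminescent ATP content (CellTiter-Glo) served as the growth readout. Knockout chicken DT40 cells expressing human TDP1 were exposed to compounds without camptothecin for a minimum 48 hr at 37 °C.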
Numbers without * were called inactive; ? = inconclusive; . = no result shown; [ ] = another dose, or the depositor's remark. This is a sample that favours compounds with a hit; in the whole collection about 17% have one here. The call rests on the fitted dose curve; in most records, active means well fitted curve in the direction sought with a large enough effect; inconclusive means small, poorly fitted or top-dose-only effect, or another doubt; inactive means no such curve, though single readings can be large; an effect the other way counts as inactive or inconclusive. Potency means the concentration at half of the fitted maximal effect.

SMILES	TGFb SMAD3 inh	HT1080-NT tox	HT1080 IDH1KD tx	DT40 TDP1 CPT	HepG2 tox	TDP1 cell noCPT
CC(=O)Oc1c(Cl)c(N2CCOCC2)c(OC(C)=O)c2ccccc12	0%	-4%	0%	21µM*	-63%	16µM*
COC(=O)[C@@]12C[C@@H](CC(=O)NCc3cccc(C(F)(F)F)c3)C(=O)N(CCc3ccc(OC)c(OC)c3)C1=CCC(C)(C)C2	.	?	?	9.2µM*	.	12µM*
Cn1c(=O)c2c(nc(NCCc3ccccc3)n2Cc2ccc(Cl)cc2)n(C)c1=O	?	.	.	12µM*	-40%	10µM*
Cc1cc(NC(=O)CN2CCOCC2)n(-c2ccccc2)n1	22%	15%	17%	2%	16%	-7%
O=C(Nc1nnc([C@@H]2C[C@H](O)[C@@H](CO)O2)s1)c1cccc(OC(F)(F)F)c1	-12%	21%	3%	0%	-4%	-20%
CC1CC(C)(C)CC2(C1)NC(=O)N(CC(=O)Nc1c(F)cccc1F)C2=O (stereo not drawn)	-5%	10%	6%	6%	-6%	3%
Cc1ccc(N2CC(C(=O)Nc3cccnc3)CC2=O)cc1Cl (stereo not drawn)	10%	20%	5%	-3%	0%	-13%
COCCN(C(=O)CSc1nnc(-c2ccccc2F)n1N)c1c(N)n(Cc2ccccc2)c(=O)[nH]c1=O	21%	-1%	-2%	4%	12%	13%
CC1CN(CCc2ccccc2)c2nc3c(c(=O)n(CC(N)=O)c(=O)n3C)n2C1 (stereo not drawn)	-16%	9%	-2%	?	-2%	18%
Cc1ccc(C(=O)CC(=O)COc2ccc(Cl)cc2C)cc1	?	?	?	4.1µM*	-30%	5.8µM*
Cc1csc(NC(=O)c2ccc(S(=O)(=O)N(C)c3ccccc3)cc2)n1	-23%	-7%	-14%	12µM*	-19%	13µM*
Cc1ccc(C(=O)CSc2nnc(-c3ccccc3)n2-c2ccccc2)cc1	-7%	.	.	.	-18%	.
O=C(Nc1ccc2c(c1)COC2=O)c1ccc(Cl)c(Cl)c1	-3%	21%	7%	-24%	3%	-6%
O=C(Nc1cccc(F)c1)N1CC2(CCN(C(=O)c3ccncc3)CC2)C1	.	.	.	?	.	-9%
CC(C)CC(N)c1csc(Nc2ccc(C(=O)NCCO)cc2)n1 (stereo not drawn)	1%	?	29%	?	-6%	?
COc1ccc(OC)c(N(CC(=O)N2CCN(c3cc(Cl)ccc3C)CC2)S(C)(=O)=O)c1	-3%	?	?	15µM*	-25%	?
Nc1ccc(C(=O)O)cc1S(=O)(=O)O	0%	8%	13%	?	9%	5.8µM*
CC(C)CCNC(=O)c1cccc(Nc2nc3ccccc3n3nnnc23)c1	?	.	.	21µM*	-67%	18µM*
CCOC(=O)c1ccccc1Nc1nc2ccc(C)cc2n2nnnc12	1%	.	.	?	14%	-18%
O=C(NCC1(c2ccccc2)CCCC1)c1ccccc1Br	0%	2%	-25%	16µM*	-31%	?
CCn1c2ccccc2c2cc([N+](=O)[O-])ccc21	14%	1%	-15%	9%	-7%	-9%
CCN1CCN(c2cc(C)c3cc(NC(=O)c4cccc(Cl)c4)ccc3n2)CC1	?	.	.	15µM*	-78%	6.5µM*
COC(=O)c1ccc(/C=N/NC(=O)C(=O)NCc2ccccc2)cc1	9%	9%	18%	3%	4%	-1%
Cc1cc(C)cc(NS(=O)(=O)c2ccc(-c3cc(C)no3)cc2)c1	13µM*	.	.	1.3µM*	-54%	1.2µM*
COc1ccc(CN2C[C@H](Sc3nc4ccccc4[nH]3)C[C@H]2C(=O)N2CCCN(C)CC2)cc1C	.	.	.	3%[9.04 µM]	.	-16%
SMILES	TGFb SMAD3 inh	HT1080-NT tox	HT1080 IDH1KD tx	DT40 TDP1 CPT	HepG2 tox	TDP1 cell noCPT
Cc1cc2nc(-c3cccc(NC(=O)CSc4ccc(Cl)cc4)c3)oc2cc1C	24%	.	.	16µM*	11%	?
Cc1ccc(C(=O)OC(C)C(=O)N(C)C2CCCCC2)cc1S(=O)(=O)N1CCCCC1 (stereo not drawn)	?	0%	-12%	?	-31%	23µM*
CC(C)C[C@H]1CN=C(Nc2ccccc2)N1CC1CCC(C(C)(C)C)CC1 (stereo partly drawn)	?	-8%	?	5.8µM*	-109%	6.5µM*
Cc1ccc(S(=O)(=O)NCCCNS(=O)(=O)c2ccccc2Br)cc1	-5%	0%	9%	-4%	7%	?
CSc1cccc(NC(=O)C2CCCN(S(=O)(=O)c3ccc(F)cc3)C2)c1 (stereo not drawn)	10%	-30%	?	10µM*	2%	8.2µM*
CN(C)CCC(=O)c1ccc2c(c1)OCO2	?	3%	6%	3.7µM*	-77%	3.7µM*
COc1ccc(C(=O)c2[nH]c(N)c(C(=O)NCCc3c[nH]c4ccccc34)c2-c2ccc(C(F)(F)F)cc2)cc1	.	0%	8%	16µM*	.	21µM*
CCOc1ccc(/C=C2\SC(=S)N(CCC(=O)Nc3ccccc3C(=O)O)C2=O)cc1	?	1%	16%	4%	0%	-27%
O=C(/C(=C/O)N=Nc1ccccc1)c1ccco1	-12%	-3%	-23%	?	-4%	?
COC(=O)/C(C#N)=C/c1ccc(N2CCOCC2)c([N+](=O)[O-])c1	0%	17%	8%	-5%	-42%	-9%
CC(CC(=O)Nc1cccc(S(=O)(=O)N2CCCCC2)c1)c1ccccc1 (stereo not drawn)	-24%	-1%	-2%	?	-7%	?
Cc1ccc(C)c(CN2CCC(CNC(=O)Cn3ncc4c([nH]c5ccccc54)c3=O)CC2)c1	21%	.	.	?	-11%	15µM*
NCCCCc1ccc2ccc3cccc4ccc1c2c34	?	?	-21%	16µM*	-28%	?
CCCCCc1ccc(OCCCC[n+]2ccccc2)c(CCCCC)c1	?	23µM*	8.2µM*	2.6µM*	-157%	2.6µM*
O=C(CCNC(=O)Cn1ccc2ccccc2c1=O)NCCCN1CCN(c2ccccc2F)CC1	-1%	2%	-2%	-24%	-11%	-10%
O=C(CCC(=O)N1CCN(c2cccc(Cl)c2)CC1)c1cccs1	10%	?	?	?	4%	18µM*
